Source: PubChem BioAssay (Tox21)
Inconclusive results are not listed. Activity calls are given as the source filed them. Unless noted, calls come from the whole dose curve; as a rule, active = well fitted curve in the direction sought with a large enough effect in the repeat runs; inconclusive = weak or mixed curves; inactive = no such curve, though single readings can be large; an effect the other way counts as inactive or inconclusive.

What was measured:
[1] = qHTS assay to identify small molecule antagonists of the estrogen receptor beta (ER-beta) signaling pathway - cell viability counter screen (AID 1259382);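 note: HEK293T cells carrying ER-beta-UAS-bla reporter stimulated with estradiol; series mostly up to about 92 µM; nearly all actives have a fitted effect of over 55% in size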
Summary of the method: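 ER-beta-UAS-bla HEK293T cells in 2% charcoal-stripped FBS medium, treated with compound plus 1 nM 17-beta-estradiol for 16 h at 37C. Viability read by CellTiter-Glo luminescence after 30 min at room temperature in the same wells.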

[2] = qHTS assay to identify small molecule agonists or antagonists of the thyroid stimulating hormone receptor (TSHR) signaling pathway - wild type cell line counter screen (AID 1259384; calls by dose curve)
Summary of the method: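 Wild-type Hek293 cells, 800/well, 18 h at 37C, then compound with Ro20-1724 for 30 min RT. cAMP by HTRF (cAMP-d2/anti-cAMP cryptate), 1 h RT, fluorescence read. 15 concentrations, triplicates.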

[3] = target: Thyrotropin receptor (Homo sapiens) (UniProt P16473); experiment: qHTS assay to identify small molecule antagonists of the thyroid stimulating hormone receptor (TSHR) signaling pathway (AID 1259385; calls by dose curve; note: nearly all actives have a fitted effect of over 20% in size)
Summary of the method: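 TSHR-HEK293 cells (800/well) plated 18 h, then compounds with Ro20-1724 and TSH at 1.5 ng/mL final, 30 min at room temperature. cAMP quantified by HTRF (cAMP-d2/anti-cAMP-cryptate, 1 h); 15 concentrations in triplicate.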

[4] = qHTS assay to identify small molecule agonists of the estrogen receptor alpha (ER-alpha) signaling pathway in the presence of an antagonist - cell viability counter screen (AID 1259386);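 note: series mostly up to about 92 µM; cells exposed to compounds for 22 h at 37 °C before the viability read; nearly all actives have a fitted effect of over 30% in size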
Summary of the method: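 Cell viability in VM7Luc4E2 cells (endogenous full-length ER-alpha) measured by CellTiter-Fluor fluorescence in the same wells as the luciferase screen. Cells pre-cultured 5 days in charcoal-stripped serum, then treated 22 h with compounds at 15 concentrations plus 10.0nM ICI-182,780.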

[5] = target: Progesterone receptor (Homo sapiens) (UniProt P06401); experiment: qHTS assay to identify small molecule agonists of the progesterone receptor (PR) signaling pathway (AID 1346784; calls by dose curve; note: nearly all actives have a fitted effect of over 30% in size)
Summary of the method: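 Compounds were tested for PR agonism in HEK 293T cells bearing a beta-lactamase gene under UAS control. Treatment lasted 16 hr at 37C; signal came from fluorescence of a FRET substrate.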

[6] = target: Progesterone receptor (Homo sapiens) (UniProt P06401); experiment: qHTS assay to identify small molecule antagonists of the progesterone receptor (PR) signaling pathway (AID 1346795; active = well fitted inhibition curve with a large enough effect in the signal ratio in the repeat runs, not every such curve was filed as active; the % refers to the signal ratio)
Summary of the method: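 In HEK293T cells bearing the PR-UAS-bla reporter, compound effects on promegestone-driven (1 nM) beta-lactamase expression are assessed after 16 hr using a fluorescent FRET substrate incubated 2 hr at room temperature.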

[7] = qHTS assay to identify small molecule antagonists of the progesterone receptor (PR) signaling pathway - cell viability counter screen (AID 1346798); note: series mostly up to about 92 µM; nearly all actives have a fitted effect of over 50% in size
Summary of the method: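 Following a 4 hr attachment, PR-UAS-bla HEK293T cells in charcoal-stripped FBS medium were exposed to compounds with R5020 for 16 hr; CellTiter-Glo was added and luminescence read after 30 min at room temperature.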

[8] = qHTS assay to identify small molecule agonists of the progesterone receptor (PR) signaling pathway - cell viability counter screen (AID 1346799; calls by dose curve; note: nearly all actives have a fitted effect of over 45% in size)
Summary of the method: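 Here, 3,000 PR-UAS-bla HEK293T cells per well were treated with compounds for 16 hr after a 6 hr preincubation at 37C and 5% CO2; cell viability is the CellTiter-Glo luminescence signal.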

[9] = qHTS assay to identify small molecule antagonists of the TGF-beta/Smad signaling pathway - cell viability counter screen (AID 1346824); note: nearly all actives have a fitted effect of over 50% in size
Summary of the method: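 SBE-bla HEK 293T cells, incubated overnight, then compound plus 0.25 ng/mL TGF-beta1 (stock added) for 5 hr at 37 C. Viability was read in the same wells by CellTiter-Glo luminescence after 30 min at room temperature.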

[10] = qHTS assay to identify small molecule agonists of the TGF-beta/Smad signaling pathway - cell viability counter screen (AID 1346829); note: top concentration of the series differs between compounds; nearly all actives have a fitted effect of over 45% in size
Summary of the method: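 CellTiter-Glo luminescence readout; SBE-bla HEK 293T cells, overnight plating, compound 5 hr at 37 C/5% CO2, then bla substrate 2 hr RT, then CellTiter-Glo 30 min RT.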

[11] = qHTS assay to identify small molecule agonists of the TGF-beta/Smad signaling pathway (AID 1346859; active = well fitted activation curve with a large enough effect in the signal ratio in the repeat runs, not every such curve was filed as active; the % refers to the signal ratio; note: series mostly up to about 77 µM)
Summary of the method: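 Each well held 4,000 SBE-bla HEK 293T cells incubated overnight before compound addition; 5 hr later the cleavable FRET substrate went on for 2 hr at room temperature, and fluorescence was read at two emissions.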

[12] = target: Thyrotropin-releasing hormone receptor (Homo sapiens) (UniProt P34981); experiment: qHTS assay to identify small molecule antagonists of the thyrotropin-releasing hormone receptor (TRHR) signaling pathway (AID 1346877; active = well fitted inhibition curve with a large enough effect in the repeat runs, not every such curve was filed as active; note: series mostly up to about 51 µM)
Summary of the method: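 TRHR-expressing HEK293 cells loaded with calcium dye for 2 h at 37 C; compounds pre-incubated 5 min at room temperature before TRH challenge at 1 nM final. Intracellular calcium fluorescence read kinetically for 3 min; 15 concentrations in triplicate.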

[13] = target: Thyrotropin-releasing hormone receptor (Homo sapiens) (UniProt P34981); experiment: qHTS assay to identify small molecule agonists of the thyrotropin-releasing hormone receptor (TRHR) signaling pathway (AID 1346891; calls by dose curve; note: series mostly up to about 58 µM)
Summary of the method: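 Screening of agonists relied on calcium signalling in HEK293 cells expressing human TRHR: dye loading 2 h at 37 °C preceded compound addition and a 3-min fluorescence time course.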

[14] = Human pregnane X receptor (PXR) small molecule agonists, qHTS cell viability counter screen (AID 1346977); note: nearly all actives have a fitted effect of over 50% in size
Summary of the method: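 Tox21 qHTS format; PXR-Luc HepG2, 2,000/well, charcoal-stripped FBS 5%. Cpd exposure 24hr. Read: CellTiter-Fluor fluorescence, multiplexed with luciferase.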

[15] = Caspase-3/7 induction in HepG2 cells by small molecules, qHTS assay (AID 1346978); note: nearly all actives have a fitted effect of over 15% in size
Summary of the method: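 Wild-type HepG2 cells, 2,000/well, settled 5 hr at 37 C and 5% CO2, then compound-treated for 17 hr; caspase-3/7 activity read by luminescent Caspase-Glo 3/7 after 30 min at room temperature.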

[16] = Caspase-3/7 induction in CHO-K1 cells by small molecules, qHTS cell viability counter screen (AID 1346979); note: nearly all actives have a fitted effect of over 35% in size; note: potency is the fitted concentration of half-maximal effect
Summary of the method: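 CellTiter-Fluor viability check, qHTS format: wild-type CHO-K1, 16hr compound treatment, 1hr reagent incubation, fluorescence read.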

[17] = Caspase-3/7 induction in CHO-K1 cells by small molecules, qHTS assay (AID 1346980); note: nearly all actives have a fitted effect of over 15% in size
Summary of the method: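 Wild-type CHO-K1 cells exposed to compounds for 17hr at 37 C, 5% CO2. Caspase-3/7 activity then measured by Caspase-Glo 3/7 luminescence after 30min at room temperature.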

[18] = target: Estrogen receptor (Homo sapiens) (UniProt P03372); experiment: qHTS assay to identify small molecule agonists of the estrogen receptor alpha (ER-alpha) signaling pathway in the presence of an antagonist (AID 1259383; calls by dose curve; note: top concentration of the series differs between compounds; nearly all actives have a fitted effect of over 15% in size)
Summary of the method: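 VM7Luc4E2 cells express endogenous full-length ER-alpha with an ERE-luciferase reporter and were hormone-deprived for 5 days. Compounds at 15 concentrations were added with 10.0nM ICI-182,780 for 22hr at 37C. Luminescence was read with ONE-Glo.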

[19] = Caspase-3/7 induction in HepG2 cells by small molecules, qHTS cell viability counter screen (AID 1346981); note: series mostly up to about 92 µM; nearly all actives have a fitted effect of over 30% in size
Summary of the method: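 Wild-type HepG2 cells, 2,000/well, settled 5 hr at 37 C, 5% CO2 before compound addition. Viability read by CellTiter-Fluor fluorescence, reagent added after 16 hr compound exposure, then 1 hr at 37C, in the same wells as the caspase read.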
% is set by controls: 0 for no effect and ±100 for the full control effect.

Thyrotropin receptor (Homo sapiens), sequence (P16473 whole entry, looked up): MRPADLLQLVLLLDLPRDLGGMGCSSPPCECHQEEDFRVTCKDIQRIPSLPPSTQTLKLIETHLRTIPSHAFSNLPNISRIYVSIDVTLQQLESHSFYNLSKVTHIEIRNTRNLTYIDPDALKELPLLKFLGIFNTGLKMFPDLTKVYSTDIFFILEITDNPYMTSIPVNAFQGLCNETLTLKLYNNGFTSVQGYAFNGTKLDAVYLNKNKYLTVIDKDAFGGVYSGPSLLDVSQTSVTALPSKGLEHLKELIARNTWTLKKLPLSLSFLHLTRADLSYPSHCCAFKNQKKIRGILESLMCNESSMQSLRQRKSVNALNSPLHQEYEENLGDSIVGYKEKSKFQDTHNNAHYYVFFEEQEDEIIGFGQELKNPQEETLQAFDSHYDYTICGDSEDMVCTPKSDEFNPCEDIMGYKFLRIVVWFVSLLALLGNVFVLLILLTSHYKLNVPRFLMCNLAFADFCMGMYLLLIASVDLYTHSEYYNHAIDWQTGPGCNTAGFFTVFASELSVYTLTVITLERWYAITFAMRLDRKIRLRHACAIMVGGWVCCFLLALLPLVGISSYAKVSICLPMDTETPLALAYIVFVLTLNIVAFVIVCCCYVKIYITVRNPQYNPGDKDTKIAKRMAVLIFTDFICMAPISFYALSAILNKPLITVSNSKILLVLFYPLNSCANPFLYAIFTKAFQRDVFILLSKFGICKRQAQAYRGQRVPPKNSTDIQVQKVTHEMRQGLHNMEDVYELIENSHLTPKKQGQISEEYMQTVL
Estrogen receptor (Homo sapiens), sequence (P03372 whole entry, looked up): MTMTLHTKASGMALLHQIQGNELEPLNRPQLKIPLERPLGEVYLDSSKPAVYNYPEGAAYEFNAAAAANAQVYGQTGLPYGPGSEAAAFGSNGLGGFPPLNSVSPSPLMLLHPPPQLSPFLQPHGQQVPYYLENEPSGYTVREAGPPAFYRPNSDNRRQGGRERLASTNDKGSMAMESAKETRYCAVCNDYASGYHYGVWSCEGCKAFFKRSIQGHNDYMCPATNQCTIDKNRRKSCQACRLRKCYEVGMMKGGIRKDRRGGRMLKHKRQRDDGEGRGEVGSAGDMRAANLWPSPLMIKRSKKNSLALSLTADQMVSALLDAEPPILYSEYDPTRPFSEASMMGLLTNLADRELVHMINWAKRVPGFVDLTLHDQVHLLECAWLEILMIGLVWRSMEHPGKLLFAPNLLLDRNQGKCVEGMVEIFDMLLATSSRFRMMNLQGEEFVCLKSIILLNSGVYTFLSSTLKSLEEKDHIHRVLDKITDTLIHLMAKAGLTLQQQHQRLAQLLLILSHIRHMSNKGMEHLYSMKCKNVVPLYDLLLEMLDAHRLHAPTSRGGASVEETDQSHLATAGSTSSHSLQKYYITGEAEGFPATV
Progesterone receptor (Homo sapiens), sequence (P06401 whole entry, looked up): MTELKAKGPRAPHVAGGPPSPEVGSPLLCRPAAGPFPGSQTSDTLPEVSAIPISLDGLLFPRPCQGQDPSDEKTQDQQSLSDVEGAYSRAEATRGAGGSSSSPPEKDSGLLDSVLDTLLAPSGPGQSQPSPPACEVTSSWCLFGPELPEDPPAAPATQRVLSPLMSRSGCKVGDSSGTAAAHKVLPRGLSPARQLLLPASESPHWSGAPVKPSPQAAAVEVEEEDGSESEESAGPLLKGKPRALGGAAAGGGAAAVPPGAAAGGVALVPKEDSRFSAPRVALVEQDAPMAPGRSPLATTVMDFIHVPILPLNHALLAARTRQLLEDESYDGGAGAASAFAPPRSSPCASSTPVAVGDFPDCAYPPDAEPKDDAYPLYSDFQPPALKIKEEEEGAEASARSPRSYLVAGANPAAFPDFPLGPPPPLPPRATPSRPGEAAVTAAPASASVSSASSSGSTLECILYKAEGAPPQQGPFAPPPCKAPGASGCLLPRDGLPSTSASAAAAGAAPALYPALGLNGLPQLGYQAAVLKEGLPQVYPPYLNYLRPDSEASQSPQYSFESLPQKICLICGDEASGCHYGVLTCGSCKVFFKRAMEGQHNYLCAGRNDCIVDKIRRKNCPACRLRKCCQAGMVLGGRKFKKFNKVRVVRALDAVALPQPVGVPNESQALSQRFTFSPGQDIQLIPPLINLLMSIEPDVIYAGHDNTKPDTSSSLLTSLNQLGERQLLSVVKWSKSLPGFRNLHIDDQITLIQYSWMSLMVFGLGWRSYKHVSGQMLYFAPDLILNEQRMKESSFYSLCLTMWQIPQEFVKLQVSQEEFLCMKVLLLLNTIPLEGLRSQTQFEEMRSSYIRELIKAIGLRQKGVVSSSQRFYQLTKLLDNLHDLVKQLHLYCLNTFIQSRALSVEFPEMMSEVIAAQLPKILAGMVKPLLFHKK
Thyrotropin-releasing hormone receptor (Homo sapiens), sequence (P34981 whole entry, looked up): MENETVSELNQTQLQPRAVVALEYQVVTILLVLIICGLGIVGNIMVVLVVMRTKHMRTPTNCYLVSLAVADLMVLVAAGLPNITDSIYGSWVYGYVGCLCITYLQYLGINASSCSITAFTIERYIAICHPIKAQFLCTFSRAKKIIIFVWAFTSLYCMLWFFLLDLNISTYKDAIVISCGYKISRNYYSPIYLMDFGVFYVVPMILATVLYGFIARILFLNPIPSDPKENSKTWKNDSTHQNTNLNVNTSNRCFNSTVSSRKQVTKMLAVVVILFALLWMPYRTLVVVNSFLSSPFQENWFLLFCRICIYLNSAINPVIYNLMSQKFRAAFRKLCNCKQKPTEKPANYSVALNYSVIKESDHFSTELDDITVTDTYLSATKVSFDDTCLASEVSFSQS

O=C1NC2NC(=O)NC2N1 (configuration not stated)
inactive: outcome [1] | outcome [2] | outcome [3] | Potency [4] | Potency [5] | Potency [6] | Potency [7] | Potency [8] | outcome [9] | outcome [10] | outcome [11] | outcome [12] | outcome [13] | Potency [14] | outcome [15] | Potency [16] | outcome [17]

CO[Si](CCCCl)(OC)OC
inactive: outcome [1] | outcome [18] | Potency [4] | Potency [5] | Potency [6] | Potency [7] | outcome [9] | outcome [10] | outcome [11] | outcome [12] | outcome [13] | Potency [14] | outcome [15] | Potency [16] | outcome [17] | Potency [19]

CC(CC(=O)O)CC(C)(C)C (configuration not stated)
inactive: outcome [1] | outcome [18] | Potency [4] | Potency [5] | Potency [6] | Potency [8] | outcome [9] | outcome [10] | outcome [11] | outcome [12] | outcome [13] | Potency [14] | outcome [15] | Potency [16] | outcome [17] | Potency [19]

NS(=O)(=O)c1cc2c(cc1Cl)NC(CC1CCCC1)NS2(=O)=O (configuration not stated)
inactive: outcome [1] | outcome [2] | outcome [3] | Potency [4] | Potency [5] | Potency [6] | Potency [7] | Potency [8] | outcome [9] | outcome [10] | outcome [11] | outcome [12] | outcome [13] | Potency [14] | outcome [15] | Potency [16] | outcome [17] | Potency [19]

Cc1cc(O)c2c(c1)C(=O)c1cccc(O)c1C2=O
inactive: outcome [1] | outcome [18] | Potency [5] | Potency [7] | Potency [8] | outcome [9] | outcome [10] | outcome [11] | outcome [12] | outcome [13] | Potency [14] | outcome [15] | outcome [17] | Potency [19]
active: Potency [16] 29.9 µM

C1=CCC(c2ccccc2)CC1 (configuration not stated)
inactive: outcome [1] | outcome [2] | outcome [3] | Potency [4] | Potency [5] | Potency [6] | Potency [7] | Potency [8] | outcome [9] | outcome [10] | outcome [11] | outcome [12] | outcome [13] | Potency [14] | outcome [15] | Potency [16] | outcome [17] | Potency [19]

O=C(Nc1cccc(C2=NCCN2)c1)Nc1cccc(C2=NCCN2)c1
inactive: activity change, negative = cytotoxicity [1] -2.3% [at 19 µM] | activation [18] 0.321% [at 19 µM] | activity change, negative = cytotoxicity [4] 1.98% [at 19 µM] | activity change, negative = cytotoxicity [7] 21% [at 18.9 µM] | activity change, negative = cytotoxicity [8] 7.7% [at 19 µM] | viability change, negative = cytotoxic [9] -4.13% [at 15.8 µM] | activity change, negative = cytotoxicity [10] -14.4% [at 15.8 µM] | activation [11] 0.662% [at 15.8 µM] | activity change, negative = cytotoxicity [14] 1.2% [at 19 µM] | caspase activation [15] -0.792% [at 19 µM] | activity change, negative = cytotoxicity [16] 4% [at 19 µM] | caspase-3/7 activation [17] 0.277% [at 19 µM]
